# ± gives the standard deviation.
# Columns and labels:
# Streptococcus suis HE06 = assay: percent growth relative to DMSO control; higher = less growth inhibition; settings: 10 µM; incubation time 18 h
# Description: (§1)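 CLSI broth microdilution: 5x10^4 CFU of Streptococcus suis (strain P1/7 or HE06) incubated with 10 µM Pathogen Box compound in cation-adjusted Mueller Hinton broth, 37 °C, 5% CO2, 18 h. Growth read as OD600 and expressed as percent of the DMSO-treated control (100%); mean ± SD of three independent experiments.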
# Streptococcus suis P1/7 = assay: as above; settings: 10 µM; incubation time 18 h
# Description: as §1
SMILES,percent growth (Streptococcus suis HE06),percent growth (Streptococcus suis P1/7)
CCC(NC(=O)c1ccccc1NC(=O)c1ccc(C)cc1)C(=O)OC (stereo not given),92 ± 4.7%,78.1 ± 18%
O=C(C1CCN(c2nnc(-n3cccc3)s2)CC1)N1CCC(Cc2ccccc2)CC1,120 ± 18%,100 ± 41%
c1ccc2c(c1)CN(CC1CC1)CC1(CCN(Cc3c[nH]c4cnccc34)CC1)O2,85.1 ± 15%,91.8 ± 5.5%
CCOC(=O)c1c(NC(=O)c2c(F)c(F)c(F)c(F)c2F)sc(C(N)=O)c1C,91.9 ± 6%,83.2 ± 22%
COc1cc(C2=NCCN2)ccc1-n1cc(-c2cccc(C3=NCCN3)c2)nn1,99.7 ± 40%,63.4 ± 23%
NCC(c1cccs1)S(=O)(=O)c1ccccc1 (stereo not given),111 ± 30%,90.2 ± 41%
COc1ccc(CN2CCOc3ccc(C(C)(O)CN(C)C)cc3C2)cc1C (stereo not given),103 ± 14%,101 ± 27%
FC(F)(F)c1nnc2ccc(Cl)nn12,74.8 ± 22%,85 ± 18%
CC(=O)N(CCN(C(=O)c1ccc(F)cc1)c1ccccc1)c1ccccc1,86.6 ± 26%,69 ± 13%
O=C(NCc1ccoc1)N1CCN(Cc2ccc3c(c2)OCO3)CC1,94 ± 5.7%,78.3 ± 6.3%
CCCc1ccc(S(=O)(=O)Nc2ccc(CN3CCN(CC4CC4)CC3)cc2)cc1,88 ± 15%,94.1 ± 34%
CS(=O)(=O)N1CCC(Cn2nc(Cc3cccc4ccccc34)c3c(N)ncnc32)CC1,91.3 ± 29%,65.7 ± 20%
Cc1ccc(NC(=O)CC2COc3ccccc3O2)cc1Cl (stereo not given),96.4 ± 1.4%,95.7 ± 33%
Clc1ccc(CN2CCN(C3=NCCN3)CC2)cc1Cl,89 ± 2.1%,72.2 ± 28%
CS(=O)(=O)N1CCC(CCn2nc(Cc3cccc4ccccc34)c3c(N)ncnc32)CC1,90.3 ± 15%,100 ± 38%
CCN(CC)C(=O)N1CCN(C)CC1,92.6 ± 6.9%,91.1 ± 17%
O=C(Nc1ccc(C(F)(F)F)c(C(F)(F)F)c1)c1cc(Cl)ccc1O,0%,6.44 ± 11%
CC(=O)N1CCN(c2ccc(Oc3ccc(Cl)cc3O)cc2)CC1,142 ± 58%,95.7 ± 30%
O=C(Nc1ccc(N2CCNCC2)cc1)c1ccn2ncc(-c3cccc(Cl)c3)c2n1,98.9 ± 27%,75.2 ± 22%
C[C@H]1COc2c(N3CCN(C)CC3)c(F)cc3c(=O)c(C(=O)O)cn1c23,1.93 ± 0.63%,1.55 ± 1.7%

SMILES,percent growth (Streptococcus suis HE06),percent growth (Streptococcus suis P1/7)
c1cncc(NCc2ccc(-c3cc4ccncc4cc3OC3CCNCC3)s2)c1,100 ± 18%,66.3 ± 22%
CC(C)n1ncc2c(C(=O)NCC(c3cccs3)N3CCOCC3)cc(-c3ccccc3)nc21 (stereo not given),89.9 ± 4.6%,106 ± 36%
CC(=O)N1CCc2cc3nc(C)cc(C)c3cc21,88.4 ± 9.8%,91.7 ± 27%
COc1ccc(CCN2CCC(NCc3cccc(N(C)C)c3)CC2)cc1,98.6 ± 35%,67.3 ± 22%
CCC(C)NC(=O)c1ccc(NC(=O)C2(c3ccccc3)CCCC2)cc1 (stereo not given),105 ± 27%,78.1 ± 25%
CC1COC2(CCN(c3nc(=O)c4cc(C(F)(F)F)cc([N+](=O)[O-])c4s3)CC2)O1 (stereo not given),80.1 ± 1.6%,81.2 ± 24%
O=C(Nc1nc(-c2ccccn2)cs1)C1CC1c1ccccc1F (stereo not given),-0.0889 ± 1.4%,2.29 ± 3.7%
N=C(N)c1ccc(OCCCCCOc2ccc(C(=N)N)cc2)cc1,146 ± 200%,37.1 ± 32%
O=C(Nc1nnc(-c2ccc(Cl)s2)o1)c1ccc(Cl)s1,1.06 ± 1.1%,3.26 ± 4.9%
O=C(c1[nH]nc2c1CCCC2)N1CCN(Cc2ccc3c(c2)OCO3)CC1,81.9 ± 4.7%,99.9 ± 45%
O=C(C1CCN(c2cc(-n3cccc3)ncn2)CC1)N1CCc2ccccc2C1,106 ± 15%,59.5 ± 45%
CNC(=O)C1Cc2c([nH]c3cc(Cl)ccc23)C2(CCN(CCc3ccccc3)CC2)N1 (stereo not given),95.5 ± 23%,77.4 ± 9%
COc1ccc(C(=N)N)cc1-c1cn(-c2ccc(C(=N)N)cc2)nn1,105 ± 42%,75.7 ± 2.9%
COc1ccccc1CNC(=O)c1cc(C2CC2)nc2c1cnn2C(C)C,81.6 ± 10%,83.8 ± 45%
CCCCN(CCCC)c1c(C#N)cc(S(=O)(=O)Nc2ccccc2)cc1C#N,86.6 ± 25%,69.8 ± 27%
c1coc(CNc2nc(N3CCCCC3)nc3ccccc23)c1,78 ± 7.8%,89 ± 32%
CCN(CC)CCCN1CCN(C(=O)c2cccc(-c3noc(C(F)(F)F)n3)c2)CC1,90.3 ± 14%,138 ± 110%
CCCn1c(NC(=O)c2ccc3ccccc3n2)nc2ccccc21,0%,0.618 ± 1.5%
CC(C)(CN)c1nc(-c2ccc(Cl)c(O)c2)c(-c2ccnc(N)n2)[nH]1,90.9 ± 6.5%,79.2 ± 20%
C[C@H]1c2cccc(O)c2C(=O)C2=C(O)[C@]3(O)C(=O)C(C(N)=O)=C(O)[C@@H](N(C)C)[C@@H]3[C@@H](O)[C@@H]21,10.4 ± 18%,1.89 ± 3.3%

# Reference: the supplement of paper PMC7866885, “A novel bicyclic 2,4-diaminopyrimidine inhibitor of Streptococcus suis dihydrofolate reductase” (PeerJ, 2021)
